An excerpt weighted towards active compounds, which were near 1.3% of everything screened.
LAP4-GFP MLPCN: modulators of TOR pathway LAP4-GFP in S. cerevisiae; AID 2023; GFP response vs DMSO, % at 10 µM; S. cerevisiae LAP4-GFP multiplex, flow cytometry GFP, 3 h; median GFP as percent of DMSO wells; 320,000 compounds, 0.34% hits;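 active = GFP response vs DMSO above a set limit, about the screen mean plus 3 SD, cut at about 150% in these data; inconclusive = under 70 cell events counted for the yeast strain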
CIT2-GFP yeast: alters CIT2-GFP fluorescence in TOR pathway yeast screen; S. cerevisiae CIT2-GFP strain, flow cytometry, 3 h; 100 means same as DMSO wells; GFP response vs DMSO, % at 10 µM; 320,000 compounds, 0.065% hits;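 active = GFP response relative to DMSO above a set limit, near the screen mean plus 3 SD, cut at about 150% in these data; inconclusive = Fewer than 70 cells measured for a yeast strain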;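 note: ratio of well median GFP fluorescence to mean of DMSO wells on the plate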
Efflux pump inh: antifungal efflux pump inhibition, Nile Red retention | S. cerevisiae Candida pump triplex | inhibition, % at 10 µM | 330,000 compounds, 0.44% hits;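 active = plate passing quality check with inhibition over a set limit, or well fluorescence over plate mean plus 4 SD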;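 note: Nile Red retained in pooled yeast measured as flow cytometry median fluorescence; 0% = buffer negative control and 100% = Enniatin B positive control; higher means more Nile Red kept so more efflux inhibition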
MEP2-GFP yeast: modulators of TOR pathway MEP2-GFP in S. cerevisiae; S. cerevisiae MEP2-GFP strain, flow cytometry GFP, 3 h; 100% = DMSO control level; GFP response vs DMSO, % at 10 µM; 330,000 compounds, 0.51% hits;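 active = GFP response versus DMSO above a set limit, roughly screen mean plus 3 SD, cut at about 180% in these data; inconclusive = fewer than 70 cells counted for a yeast strain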;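 note: median GFP fluorescence of the barcode-gated MEP2-GFP cells per well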
AGP1 TOR yeast: alters AGP1-GFP fluorescence in TOR pathway yeast screen; GFP response vs DMSO, % at 10 µM; 320,000 compounds, 0.02% hits; AID 2066; S. cerevisiae AGP1-GFP multiplex flow cytometry, 3 h; GFP as percent of DMSO wells;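 active = GFP response relative to DMSO above a set limit, near screen average plus 3 SD, cut at about 150% in these data; inconclusive = fewer than 70 cells counted for the yeast strain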;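 note: median GFP channel fluorescence of the gated AGP1 strain per well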
RPL19A TOR yeast: alters RPL19A-GFP fluorescence in TOR pathway yeast screen | S. cerevisiae RPL19A-GFP strain, flow cytometry, 3 h; stronger effect = lower value | percent response vs DMSO, % at 10 µM | 330,000 compounds, 0.3% hits | AID 2025;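 active = percent response vs DMSO below 50%; inconclusive = fewer than 70 events counted for the yeast strain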;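 note: median channel GFP fluorescence of the barcoded RPL19A-GFP strain; ratio of sample median GFP to plate DMSO average so 100% = DMSO; lower means less RPL19A-GFP as with rapamycin TOR inhibition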
LAP4 cherry2: second confirmation of modulators of TOR reporter LAP4-GFP in yeast; 590 compounds, 20% hits; shares compounds with LAP4-GFP MLPCN; S. cerevisiae LAP4-GFP strain, flow cytometry GFP, 3 h; AID 2621; GFP response vs DMSO, % at 10 µM;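 active = GFP signal as percent of the solvent control above about 150%, meaning raised reporter expression, limit read from the data; inconclusive = fewer than 70 cells counted in the well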;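 note: ratio of well median GFP fluorescence to plate DMSO mean so 100% = DMSO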
MEP2-GFP pick2: reconfirmed MEP2-GFP TOR pathway modulator in yeast; shares compounds with LAP4-GFP MLPCN; S. cerevisiae MEP2-GFP strain, flow cytometry GFP, 3 h; 590 compounds, 10% hits; GFP response vs DMSO, % at 10 µM;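 active = GFP signal above 150% of the solvent control wells, that is a rise of more than half; inconclusive = fewer than 70 yeast cells counted in the well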;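 note: median channel GFP fluorescence of all gated yeast cells per well; ratio of median GFP to plate DMSO average so 100% = DMSO level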
RPL19A GFP CP2: yeast RPL19A-GFP TOR reporter modulation, second cherry pick | shares compounds with LAP4-GFP MLPCN | S. cerevisiae RPL19A-GFP strain, flow cytometry GFP, 3 h; stronger effect = lower value; 100% means same as DMSO wells | GFP response vs DMSO, % at 10 µM | 590 compounds, 3% hits;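 active = under 65% GFP response relative to DMSO; inconclusive = yeast strain with under 70 measured events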;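 note: median GFP channel fluorescence per well over the all cells gate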
CIT2 GFP CP2: second confirmation of modulators of TOR reporter CIT2-GFP in yeast | shares compounds with LAP4-GFP MLPCN | S. cerevisiae CIT2-GFP strain, flow cytometry GFP, 3 h; DMSO control wells read 100% | GFP response vs DMSO, % at 10 µM | 590 compounds, 8% hits;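 active = GFP response vs DMSO above about 150%, limit read from the data; inconclusive = fewer than 70 events counted for a yeast strain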;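 note: median green fluorescence per well over all gated yeast cells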
AGP1 GFP CP2: reconfirmed modulator of AGP1-GFP TOR reporter in yeast; S. cerevisiae AGP1-GFP strain, flow cytometry GFP, 3 h; shares compounds with LAP4-GFP MLPCN; 590 tested, under 10 active; percent response vs DMSO, % at 10 µM; AID 2643;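 active = over 150 percent of DMSO response; inconclusive = yeast strain measured with under 70 events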;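 note: median GFP channel fluorescence over all cells without mother daughter split; sample median GFP divided by mean DMSO control so 100% equals DMSO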
s288c autofluor: compound is autofluorescent in yeast s288c cells; shares compounds with LAP4-GFP MLPCN; S. cerevisiae s288c, 520 nm autofluorescence, flow cytometry, 3 h; stronger effect = higher value; zero means same as solvent-only cells; fluorescence change (kMESF span) at 33 µM; 610 tested, under 10 active; AID 2757;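 active = fluorescence span over the dose series, or activity score, above about 33, limit read from the data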
The depositor's hits bear a star; ? = inconclusive; . = no result given.

SMILES	LAP4-GFP MLPCN	CIT2-GFP yeast	Efflux pump inh	MEP2-GFP yeast	AGP1 TOR yeast	RPL19A TOR yeast	LAP4 cherry2	MEP2-GFP pick2	RPL19A GFP CP2	CIT2 GFP CP2	AGP1 GFP CP2	others
O=C(Nc1ccc2c(c1)OCO2)C1CC(c2cccc(Br)c2)=NO1 (configuration not stated)	101	96	0	102	95	100	.	.	.	.	.
CC(=O)c1cccc(NS(=O)(=O)c2ccc3c(c2)N(C(C)=O)CCO3)c1	93	106	0	99	98	96	.	.	.	.	.
O=C(Nc1ccc(Cl)cc1)ON=C1CCCC1	130	88	0	100	49	72	199*	150	85	224*	68	s288c autofluor=0.81
O=[N+]([O-])c1cc(CN2CCN(c3ccccc3)CC2)c(O)c2ncccc12	153*	.	0	99	75	77	.	.	.	.	.	s288c autofluor=1.1
CCOc1ccc(-c2noc(CCCC(=O)NCC3CCCO3)n2)cc1OC (configuration not stated)	92	97	0	94	97	96	.	.	.	.	.
Cn1cnnc1SCc1ccc(C(=O)N=Nc2c(O)n(C)c3ccccc23)cc1	101	102	0	101	101	98	.	.	.	.	.
Cc1ccc(C(=O)OCC(=O)NC(C)C)cc1S(=O)(=O)N1CCOCC1	107	115	0	105	107	100	.	.	.	.	.
O=C(N[C@@H](Cc1ccccc1)C(=O)CCl)OCc1ccccc1	151*	61	0	88	77	100	140	103	96	90	96
CSc1ncc(C(=O)Nc2cccc(Cl)c2)c(C)n1	119	96	0	107	95	103	.	.	.	.	.
O=C(CN1C(=O)NC2(CCCC2)C1=O)Nc1cc(S(=O)(=O)N2CCCCC2)ccc1Cl	108	102	0	103	106	111	.	.	.	.	.
CC(C)N(C(=O)COC(=O)c1ccc(Cl)c(S(N)(=O)=O)c1)C(C)C	174*	82	0	105	113	82	102	105	102	98	103
COc1ccc(NC(=O)/C(C#N)=C/c2ncc([N+](=O)[O-])n2C)c(OC)c1	182*	117	0	134	104	100	.	.	.	.	.	s288c autofluor=2.3
O=C1CC(C(=O)N2CCN(c3ccccc3O)CC2)CN1Cc1ccccc1 (configuration not stated)	103	113	0	103	111	105	.	.	.	.	.
O=C(Nc1cccc(Cl)c1)c1nc[nH]c1C(=O)N1CCN(c2ccccc2)CC1	101	100	0	96	101	96	.	.	.	.	.
COc1ccc(N2CC(C(=O)Nc3nnc(SCC(=O)N4CCOCC4)s3)CC2=O)cc1 (configuration not stated)	157*	110	0	131	118	89	105	112	101	104	103
COc1cccc(CNC(=O)COC(=O)CCc2cc(OC)c(OC)c(OC)c2)c1	110	105	0	115	116	111	.	.	.	.	.
CC1CC(C)CN(C(=O)COC(=O)CCC(=O)c2cccs2)C1 (configuration not stated)	165*	79	0	97	111	86	99	102	97	109	106
C[C@]12C=C[C@H](O)CC1=CCC1C2CC[C@@]2(C)C1CCC21OCCO1 (some centres not stated)	197*	84	0	103	110	71	107	102	95	94	90
CCOc1ccc(N/N=C(/C#N)C(N)=O)cc1	210*	106	0	228*	119	78	.	.	.	.	.	s288c autofluor=7
Cc1ccc(NC(=O)c2cc(N3C(=O)C=CC3=O)ccc2Cl)cc1C	115	66	0	91	100	70	156*	168*	78	106	88	s288c autofluor=1.3
O=C(NCc1n[nH]c(=S)n1-c1cccc(C(F)(F)F)c1)c1ccc(S(=O)(=O)N2CCCC2)cc1	86	97	0	101	97	101	.	.	.	.	.
CCCc1cc(NCc2ccccn2)n2nc(C)c(-c3ccccc3)c2n1	158*	67	0	99	70	90	.	.	.	.	.	s288c autofluor=2
CCOC(=O)c1ccc(N=Cc2nc(-c3ccccc3)oc2OC(C)=O)cc1	208*	85	0	91	85	92	.	.	.	.	.	s288c autofluor=0.51
COc1cc(/C=C2\C(=O)ON=C2c2ccccc2)cc(OC)c1OC	143	76	0	90	75	78	195*	120	96	123	94	s288c autofluor=0
CC(Oc1ccccc1F)C(=O)NNC(=O)CC(C)c1ccccc1 (configuration not stated)	102	89	0	92	102	94	.	.	.	.	.
Cc1nn(Cc2ccccc2)c(Cl)c1C(=O)NCc1ccc(C)n1C	104	95	0	101	98	98	.	.	.	.	.
Cc1ccc(CSc2nc3ccncc3n2CC(=O)Nc2cc(C)cc(C)c2)cc1	95	100	0	95	100	96	.	.	.	.	.
CCOC(=O)Cn1c2c(c(=N)c3c1CCC3)CCC2	98	102	0	100	103	98	.	.	.	.	.
O=C(O)c1ccc2c(c1)C(=O)/C(=C/c1ccccc1)C2=O	83	86	0	92	86	94	88	94	99	107	98	s288c autofluor=0
